The list is not random: actives were taken first. Their share in the collection is about 12%.
HP1b chromo inh: inhibitors of HP1-beta chromodomain binding to methylated histone tails. hit rate 0.56% among 390,000. AlphaScreen HP1-beta / biotin-H3K9me3 peptide binding. Potency, µM (titrated, usually from 114 µM), without a hit: at the highest dose activity change, negative = inhibition, most hits filed as inhibitors. AID 540317. P83916; note: nearly all actives have a fitted effect of over 70% in size
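Compound inhibition of the preformed complex between 50 nM HP1-beta and 50 nM biotinylated H3K9me3 peptide was read by AlphaScreen. Buffer was PBS pH 7.4 with 0.01% Tween-20. Incubations ran 30 min at room temperature, with 10 ug/mL donor/acceptor beads.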
G9a inh: blocks human histone lysine methyltransferase G9a | AID 504332 | Potency, µM (top dose mostly 102 µM), without a hit: top-dose activity, negative = inhibition, hits mostly inhibitors | G9a H3K9 monomethylation, AlphaScreen, 2 h | hit rate 8.8% among 350,000; note: % is set by controls: 0 for no effect and ±100 for the full control effect; nearly all actives have a fitted effect of over 75% in size
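G9a (20 nM) was preincubated 15 min with compound, then reacted 2 h at room temperature with 500 nM biotin-H3K9 peptide and 20 µM SAM. Monomethyl-H3K9 detected by AlphaScreen using anti-H3K9me1 antibody.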
L3MBTL1 block: L3MBTL1 (human) inhibition; AlphaScreen L3MBTL1–H3K9me1 peptide binding; AID 485360; hit rate 0.66% among 230,000; Potency, µM (top dose mostly 57.1 µM), without a hit: top-dose activity, negative = inhibition, usual class: inhibitors; Q9Y468; note: % is set by controls: 0 for no effect and ±100 for the full control effect; nearly all actives have a fitted effect of over 60% in size
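AlphaScreen proximity signal between nickel-chelate acceptor and streptavidin donor beads (final 10 ug/mL) reports binding of 50 nM L3MBTL1 to 75 nM biotin-H3 K9me1 peptide; complex incubated with compounds 30 min at room temperature; cefsulodin titration as control.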
BAZ2B block: BAZ2B (human) inhibition; Q9UIF8; Potency, µM (doses to about 114 µM), inactives show top-dose activity change, negative = inhibition, actives largely listed as inhibitors; hit rate 4.4% among 360,000; AlphaScreen BAZ2B-H3K14Ac peptide displacement; note: % is set by controls: 0 for no effect and ±100 for the full control effect; nearly all actives have a fitted effect of over 60% in size
Target sequence (Q9UIF8 whole entry, looked up): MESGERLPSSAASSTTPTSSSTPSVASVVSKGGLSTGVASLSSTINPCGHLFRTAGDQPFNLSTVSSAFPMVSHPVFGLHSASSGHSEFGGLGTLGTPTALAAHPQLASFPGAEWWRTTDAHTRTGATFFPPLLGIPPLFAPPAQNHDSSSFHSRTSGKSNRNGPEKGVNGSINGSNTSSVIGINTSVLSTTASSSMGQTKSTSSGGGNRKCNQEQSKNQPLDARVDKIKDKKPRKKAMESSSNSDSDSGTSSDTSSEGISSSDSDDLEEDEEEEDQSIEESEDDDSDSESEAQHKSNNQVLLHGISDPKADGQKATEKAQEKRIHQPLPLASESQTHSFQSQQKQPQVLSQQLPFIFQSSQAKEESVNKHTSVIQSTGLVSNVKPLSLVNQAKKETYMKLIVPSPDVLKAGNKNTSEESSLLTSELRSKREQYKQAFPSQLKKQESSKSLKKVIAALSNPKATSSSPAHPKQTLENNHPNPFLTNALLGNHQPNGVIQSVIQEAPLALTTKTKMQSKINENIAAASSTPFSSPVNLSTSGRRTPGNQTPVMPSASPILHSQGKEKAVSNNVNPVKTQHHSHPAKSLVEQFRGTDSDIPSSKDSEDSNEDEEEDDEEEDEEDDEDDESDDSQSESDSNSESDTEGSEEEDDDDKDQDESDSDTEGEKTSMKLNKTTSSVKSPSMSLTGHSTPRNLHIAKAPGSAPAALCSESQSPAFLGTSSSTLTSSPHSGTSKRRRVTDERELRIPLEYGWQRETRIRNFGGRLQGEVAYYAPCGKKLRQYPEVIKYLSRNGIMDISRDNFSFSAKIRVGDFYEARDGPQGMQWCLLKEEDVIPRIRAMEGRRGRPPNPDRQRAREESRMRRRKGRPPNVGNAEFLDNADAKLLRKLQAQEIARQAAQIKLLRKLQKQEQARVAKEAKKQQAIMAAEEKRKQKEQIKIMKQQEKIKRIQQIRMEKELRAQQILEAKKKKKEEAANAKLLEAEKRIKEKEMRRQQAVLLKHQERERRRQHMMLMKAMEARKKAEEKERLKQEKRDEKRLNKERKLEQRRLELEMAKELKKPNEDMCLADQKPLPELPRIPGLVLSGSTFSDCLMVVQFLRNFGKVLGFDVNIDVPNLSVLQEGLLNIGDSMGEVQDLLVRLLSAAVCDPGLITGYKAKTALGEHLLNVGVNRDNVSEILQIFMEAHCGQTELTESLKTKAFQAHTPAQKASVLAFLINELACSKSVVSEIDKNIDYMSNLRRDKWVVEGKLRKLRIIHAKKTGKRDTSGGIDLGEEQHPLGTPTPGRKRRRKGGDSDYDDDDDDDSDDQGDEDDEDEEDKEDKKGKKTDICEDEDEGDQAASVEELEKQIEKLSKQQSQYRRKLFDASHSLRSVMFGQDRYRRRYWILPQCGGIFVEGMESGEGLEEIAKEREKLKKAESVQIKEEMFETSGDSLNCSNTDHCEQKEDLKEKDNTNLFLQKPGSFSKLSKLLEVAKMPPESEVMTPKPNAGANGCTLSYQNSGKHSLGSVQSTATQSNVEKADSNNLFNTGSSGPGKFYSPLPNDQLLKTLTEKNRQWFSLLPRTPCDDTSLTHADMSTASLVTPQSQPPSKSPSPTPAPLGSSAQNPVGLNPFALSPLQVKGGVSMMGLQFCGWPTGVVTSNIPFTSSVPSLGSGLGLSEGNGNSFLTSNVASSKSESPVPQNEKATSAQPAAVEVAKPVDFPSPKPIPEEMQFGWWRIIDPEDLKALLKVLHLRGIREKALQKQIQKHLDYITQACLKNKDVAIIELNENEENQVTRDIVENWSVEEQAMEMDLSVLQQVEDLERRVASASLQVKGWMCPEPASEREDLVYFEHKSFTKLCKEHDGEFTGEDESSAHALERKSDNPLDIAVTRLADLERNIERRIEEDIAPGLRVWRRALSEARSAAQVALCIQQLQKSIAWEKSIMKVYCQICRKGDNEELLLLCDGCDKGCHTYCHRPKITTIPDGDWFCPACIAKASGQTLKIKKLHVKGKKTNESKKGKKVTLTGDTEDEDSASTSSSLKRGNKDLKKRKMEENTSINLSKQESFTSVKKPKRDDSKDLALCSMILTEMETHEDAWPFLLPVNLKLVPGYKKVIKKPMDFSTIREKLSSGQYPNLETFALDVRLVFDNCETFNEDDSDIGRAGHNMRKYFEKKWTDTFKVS
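Compounds, titrated to a top concentration of 110 uM, were incubated 30 min at room temperature with preformed BAZ2B/acetyl-K14 H3 peptide complex (50 nM each). Proximity signal was measured by AlphaScreen after 20 min with beads.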
Sfp inh: blocks B. subtilis Sfp PPTase activity; Q9F4F7; Biochemical Sfp PPTase activity, qHTS; Potency, µM, without a hit: largest response in the series, negative = inhibition, hits mostly inhibitors; hit rate 3.5% among 310,000; AID 1490;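 note: the enzyme is Sfp with the accession as filed and its product quenches rhodamine fluorescence; 0% = enzyme reaction without inhibitor and -100% = no enzyme wells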
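Fluorescence-quenching assay with 15 nM Sfp, 5 uM rhodamine-CoA and 12.5 uM BHQ-2-labelled ybbR peptide in pH 7.6 Hepes/MgCl2 buffer. Enzyme was pre-incubated with compound for 15 min at room temperature. Rate was taken from the 30-min fluorescence change (525/598 nm).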
JMJD2A Tudor inh: JMJD2A Tudor domain (human) inhibition; O75164; AlphaScreen JMJD2A-Tudor / H3K4me3 peptide binding; AID 504339; hit rate 4.4% among 390,000; Potency, µM (highest dose often 114 µM), for inactives: top-dose activity change, negative = inhibition, usual class: inhibitors; note: % is set by controls: 0 for no effect and ±100 for the full control effect; nearly all actives have a fitted effect of over 50% in size
The depositor's hits bear a star; ? = inconclusive; . = no result shown; ! = not confirmed by another sample; [ ] = dose if it differs, or a comment. Calls come from the whole dose curve; as a rule, active = well fitted curve in the direction sought with a large enough effect; inconclusive = small, poorly fitted or top-dose-only effect, or another doubt; inactive = no such curve, though single readings can be large; an effect the other way counts as inactive or inconclusive. Potency is the fitted concentration of half-maximal effect.

SMILES	HP1b chromo inh	G9a inh	L3MBTL1 block	BAZ2B block	Sfp inh	JMJD2A Tudor inh
Cc1ccc(C)c(OCCCC(=O)Nc2ccccc2C(N)=O)c1	26.3%	50.1µM*	-10.3%	6.7%	28.0%	-21.9%
COc1ccc(N2C(=O)[C@@H]3C(c4cccnc4)=NO[C@@H]3C2=O)cc1	26.4%	.	-17.1%	-20.2%	79.4µM*	-35.1%
COc1cccc(Cn2c(=O)c3[nH]cnc3n(-c3ccccc3C)c2=O)c1	45.2%	70.8µM*	.	-25.3%	-1.5%	-15.3%
COc1cc(NC(=O)C2CC2)c(OC)cc1NC(=O)CCC(=O)NC1CCN(Cc2ccccc2)CC1	20.4%	39.8µM*	-0.4%	-3.6%	15.7%	-14.7%
COc1cscc1C(N)=O	41.6%	-1.1%	-4.5%	-2.8%	15.8%	-1.7%
COc1ccc(CNS(=O)(=O)c2ccc(-n3cnnn3)c(OC)c2)cc1	-12.9%	50.1µM*	.	2.9%	4.5%	-1.4%
Cn1c(=O)c2c(nc(SCc3cccnc3)n2Cc2ccccc2)n(C)c1=O	22.4%	?	12.6%	-8.3%	79.4µM*	35.5µM*
CCOC(=O)c1ccc(/[N+]([O-])=C/c2ccccc2)cc1	?	-14.9%[0.501 µM]	-1.0%	?	.	31.6µM*
Cc1ccn2c(C(=O)c3ccc(Cl)cc3)cnc2c1	23.7%	10.5%	.	0.7%	2.8%	-8.7%
O=C(O)c1ccccc1NS(=O)(=O)c1ccc(N/N=C/c2cccc(O)c2O)c([N+](=O)[O-])c1	?	.	.	.	.	20µM*
CCn1c(=S)[nH]c2c(=O)n(C)c(=O)n(C)c21	?	.	.	.	.	5.01µM*
CCn1c(/C=C/Nc2ccccc2)[n+](CC)c2ccc(Cl)cc21	6.6%	44.7µM*	-5.1%	2.7%	3.8%	-23.0%
CC(C)(C)c1ccc(OCCCNC2CCCC2)cc1	-35.7%	11.2µM*	3.3%	79.4µM*	-4.7%	20µM*
CCc1cc(C(=O)N2CCN(S(=O)(=O)c3ccccc3F)CC2)sc1C	40.6%	-4.6%[2.33 µM]	4.5%	6.2%	.	-7.7%
COc1ccc(NS(=O)(=O)c2ccc3oc(SCc4ccc(F)cc4)nc3c2)cc1	-5.5%	79.4µM*	5.5%	-3.0%	10.3%	-25.8%
NS(=O)(=O)c1ccc(Sc2nc3ccccc3s2)c([N+](=O)[O-])c1	-8.9%	44.7µM*	.	-32.4%	-16.1%	?
COc1cccc(C(=O)Nc2sc3c(c2C#N)CCN(C(C)=O)C3)c1	?	5.01µM*	.	.	39.8µM*	-29.7%
CCCn1c2ccccc2c2nnc(SCc3[nH]c(=O)[nH]c3C(=O)CCCCC(=O)OCC)nc21	34.4%	?	?	-20.6%	25.1µM*	-20.4%
Cc1c(C)n(C)c2ccc(C(=O)NCc3cccc(F)c3)cc12	0.1%	?	.	?	.	?
COCCSc1nnc(NS(=O)(=O)Cc2ccccc2)s1	10.2%	?	.	-21.8%	8.0%	-7.7%
O=S(=O)(Nc1ccccc1N1CCCCC1)c1ccccc1	81.6%	46.3%	.	14.7%	-2.1%	71.3%
COc1cc(NCc2ccccc2)c2ncn(Cc3ccccc3)c2c1	?	.	?	.	.	25.1µM*
CCOc1ccccc1NC(=O)N1CCN(S(=O)(=O)c2ccc3c(ccn3C)c2)CC1	45.9%	8.3%[59 µM]	.	-3.2%	.	-6.6%
Cc1[nH]c2ccccc2c1C(O)CN1CCN(c2cccc(C(F)(F)F)c2)CC1 (centres undefined)	?	56.2µM*	-6.2%	39.8µM*	-18.7%	56.2µM*
Cn1cc([C@@H]2C[C@H]3CN(Cc4cccc(Cl)c4)C(=O)[C@]34CCCN24)c(-c2ccccc2)n1	18.8%	-3.4%	5.7%	-7.5%	-13.5%	-14.4%
SMILES	HP1b chromo inh	G9a inh	L3MBTL1 block	BAZ2B block	Sfp inh	JMJD2A Tudor inh
N#Cc1ccccc1OCC(=O)NC1CCCCC1	12.0%	.	-0.3%	.	.	-12.3%
N#C/C(=C\c1ccccc1OCc1ccc(C(=O)O)cc1)c1ccccc1	23.1%	-40.2%	.	-10.2%	6.8%	-16.1%
O=S(=O)(Nc1ccc(O)c(Sc2nc3ccccc3s2)c1)c1cccc2ccccc12	-11.2%	44.7µM*	-23.9%	-27.2%	10.5%	-35.5%
CCOc1ccc(NC(=O)Nc2cccn(Cc3ccccc3)c2=O)cc1	-16.1%	.	-15.3%	39.8µM*	15.2%	?
O=Cc1cc([N+](=O)[O-])ccc1N1CCN(Cc2ccc3c(c2)OCO3)CC1	6.8%	44.7µM*	.	?	9.1%	?
O=c1ccc(N=Nc2ccccc2)ccc1O	?	44.7µM*	-11.4%	11.2µM*	-10.4%	50.1µM*
Cc1ccnc(Sc2ncccc2[N+](=O)[O-])n1	46.4%	13.2%[12.7 µM]	.	6.3%	6.9%	5.2%
CCN(C(=O)c1cc2c(s1)-c1ccccc1OC2)c1cc(Cl)ccc1OC	93.6%	31.3%[59 µM]	.	42.0%	.	43.3%
COc1ccc(-n2c(C)nc(N)c2C(=O)c2ccccc2)cc1	-0.2%	-20.6%	-9.7%	-18.2%	19.1%	-16.7%
COc1ccccc1OC(C)C(=O)Nc1ccc2c(c1)n(C)c(=O)n2C (centres undefined)	42.4%	-7.8%	-4.0%	?	-1.9%	1.7%
Cc1ccc(C)c(NC(=O)CN(C)C(C)C(=O)N2CC(C)CC(C)C2)c1 (centres undefined)	47.8%	56.2µM*	4.8%	-4.6%	.	-19.7%
COc1cc2c(cc1OC)C(COc1ccc3c(C)cc(=O)oc3c1)N(C(=O)c1ccccc1C)CC2 (centres undefined)	19.3%	0.8%[59 µM]	.	-7.1%	.	-9.6%
Cc1c(C)n(CCc2ccccc2)c2ncnc(NCCCO)c12	-8.1%	-32.9%[12.7 µM]	.	?	-0.1%	?
Cc1cc(C)c(C#N)c(SCC(=O)N(CCC#N)c2ccc3c(c2)OCCO3)n1	43.0%	-27.5%	3.9%	-2.7%	.	-3.4%
COc1ccc(-c2ocnc2C(=O)N2CCN(C(=O)C(c3ccccc3)c3ccccc3)CC2)cc1	18.3%	50.1µM*	.	-29.5%	-10.2%	-20.4%
C[C@H]1CN([C@@H](C)CO)C(=O)c2cc(NC(=O)C3CCCCC3)ccc2O[C@H]1CN(C)S(=O)(=O)c1ccccc1	33.2%	.	-3.7%	.	.	-10.6%
CCOC(=O)c1cc(-c2ccc(C)cc2)n(CCC(=O)Nc2ccc(C(C)C)cc2)c1C	24.7%	-0.2%[59 µM]	.	-17.3%	.	-13.8%
CCOc1cc(C(=S)N2CCCCC2)ccc1OS(=O)(=O)c1ccc(Br)cc1	15.4%	-15.6%[59 µM]	-5.2%	3.7%	16.5%	-14.9%
